Assay results: PubChem BioAssay
Activity calls are given as the source filed them.

Assays:
[1] = small molecules captured by biotinylated probe aFSTL3 – biochemical, small-molecule microarray, fluorescence 635/667, stem cell growth factor project, primary screen (AID 1064); details: higher = more signal;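 also: measures binding of the biotinylated anti-FSTL3 antibody to printed compounds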
[2] = binders from COS7 lysate, DM2A8 probe, primary screen, torsin A project, cell lysate, small-molecule microarray, fluorescence 635/667 (AID 1065); details: higher = more signal, COS7 lysate expressing mutant human TOR1A
[3] = small molecules captured by biotinylated probe aFGF2 – biochemical, small-molecule microarray, fluorescence 635/667, stem cell growth factor project, primary screen (AID 1067); details: higher = more signal;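 also: measures binding of biotinylated aFGF2 protein to printed compounds on slides; z-score merges feature fluorescence and signal-to-noise across triplicate slides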
[4] = small molecules captured by biotinylated probe aFGF10 – biochemical, small-molecule microarray, fluorescence 635/667, stem cell growth factor project, primary screen (AID 1071); details: higher = more signal;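 also: score merges 667 nm spot intensity and signal to noise from triplicate slides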
[5] = target: Neurogenic locus notch homolog protein 2 (Homo sapiens) (UniProt Q04721); experiment: small molecules binding Notch2 protein – biochemical, small-molecule microarray, 635 nm fluorescence, stem cell growth factors, primary screen (AID 1073); details: higher = more signal
[6] = target: Pro-neuregulin-1, membrane-bound isoform (Homo sapiens) (UniProt Q02297); experiment: small molecules binding neuregulin-1 protein – biochemical, small-molecule microarray, fluorescence 635/667, psychiatric disease protein project, primary screen (AID 1075); details: NRG1 binding, 635 nm fluorescence, higher = more signal;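 also: score combines 667 nm spot fluorescence with signal to noise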
[7] = tested on: Neuregulin-1 EGF-like domain; experiment: small molecules binding NRG1 EGF domain – biochemical, small-molecule microarray, 635 nm fluorescence, primary screen (AID 1081); details: higher = more signal;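 also: binding of the protein to compounds printed on small-molecule microarray slides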
[8] = FRG1 expression reporter modulators in myotubes – cell-based, C2C12 myotubes, firefly/Renilla luciferase, luminescence, FRG1 inhibition for FSHD, primary screen (AID 1084); details: FRG1 promoter luciferase, higher = more signal, called active from +8 up or from −8 down
[9] = small molecules captured by biotinylated probe aFST – biochemical, small-molecule microarray, fluorescence 635/667, stem cell growth factor project, primary screen (AID 1086); details: higher = more signal;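 also: score merges 667 nm fluorescence with signal-to-noise of each printed compound spot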
[10] = binders of probe aHhip on microarray, primary screen, stem cell growth factor project, biochemical, small-molecule microarray, fluorescence 635/667 (AID 1087); details: higher = more signal;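 also: score merges spot fluorescence at 667nm with spot signal to noise ratio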
[11] = tested on: PRMT1 (protein arginine N-methyltransferase 1); experiment: small molecules binding arginine methyltransferase PRMT1 – biochemical, small-molecule microarray, 635 nm fluorescence, primary screen (AID 1088); details: higher = more signal;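 also: binding of Prmt1 protein to compounds spotted on small-molecule microarray slides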
[12] = growth effects on S. cerevisiae YJM789 – YJM789 clinical isolate, OD600, 24 h, basal, primary screen (AID 1089); details: higher = more signal, called active from +8 up or from −8 down;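 also: growth of clinical yeast isolate S. cerevisiae YJM 789 seeded 1000 cells per well; test concentration not given here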
[13] = S. pombe growth modifiers, basal conditions – strain 972, OD600, 24 h, no modulator, primary screen (AID 1090);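 also: basal condition with compound alone and no growth modifier present; test concentration not given here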; details: S. pombe 972 growth, higher = more signal, called active from +8 up or from −8 down
[14] = budding yeast growth modifiers under rapamycin – strain BY4716, OD600, 96 h, primary screen (AID 1091); also: test concentration not given here; details: S. cerevisiae BY4716 + rapamycin, higher = more signal, called active from +8 up or from −8 down
[15] = target: Torsin-1A-interacting protein 2 (Homo sapiens) (UniProt Q8NFQ8); experiment: small molecules binding lysate-expressed LULL1 – cell lysate, human LULL1 lysate, 635/667 nm fluorescence, primary screen (AID 1092); details: small-molecule microarray, hLULL1 lysate binding, 635 nm fluorescence; higher = more signal;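 also: probe is lysate of COS7 cells overexpressing human LULL1; score merges per-feature 667 nm fluorescence with signal-to-noise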
[16] = optical density change of DRC41 E. coli – strain DRC41, OD650, 24 h, E. coli filamentation project, primary screen (AID 1093);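 also: MC1000 strain lacking acrAB efflux and sulA so SOS filamentation is blocked; test concentration not given here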; details: E. coli DRC41 growth, higher = more signal, called active from +8 up or from −8 down
[17] = probe aLefty2 binding to arrayed compounds – biochemical, biotinylated probe, 635/667 nm fluorescence, primary screen (AID 1094); details: small-molecule microarray, higher = more signal;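 also: score merges spot fluorescence near 667 nm with spot signal-to-noise ratio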
[18] = tested on: Noggin (protein binding on small-molecule microarray); experiment: small molecules binding Noggin protein – biochemical, 635/667 nm fluorescence, primary screen (AID 1095); details: 635 nm fluorescence, higher = more signal;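 also: score merges 667 nm feature fluorescence with signal to noise over triplicate slides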
[19] = target: Neurogenic locus notch homolog protein 3 (Homo sapiens) (UniProt Q9UM47); experiment: small molecules binding NOTCH3 protein – biochemical, 635/667 nm fluorescence, primary screen (AID 1096); details: small-molecule microarray, 635 nm fluorescence, higher = more signal
[20] = probe aEGFR binding to arrayed compounds – biochemical, biotinylated probe, 635/667 nm fluorescence, primary screen (AID 1097); details: small-molecule microarray, higher = more signal;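 also: probe is a biotinylated anti-EGFR antibody binding compounds printed on slides; score combines fluorescence near 667 nm and signal to noise of each spot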

Pro-neuregulin-1, membrane-bound isoform (Homo sapiens), sequence (Q02297 whole entry, looked up, the tested form may be a part, canonical isoform): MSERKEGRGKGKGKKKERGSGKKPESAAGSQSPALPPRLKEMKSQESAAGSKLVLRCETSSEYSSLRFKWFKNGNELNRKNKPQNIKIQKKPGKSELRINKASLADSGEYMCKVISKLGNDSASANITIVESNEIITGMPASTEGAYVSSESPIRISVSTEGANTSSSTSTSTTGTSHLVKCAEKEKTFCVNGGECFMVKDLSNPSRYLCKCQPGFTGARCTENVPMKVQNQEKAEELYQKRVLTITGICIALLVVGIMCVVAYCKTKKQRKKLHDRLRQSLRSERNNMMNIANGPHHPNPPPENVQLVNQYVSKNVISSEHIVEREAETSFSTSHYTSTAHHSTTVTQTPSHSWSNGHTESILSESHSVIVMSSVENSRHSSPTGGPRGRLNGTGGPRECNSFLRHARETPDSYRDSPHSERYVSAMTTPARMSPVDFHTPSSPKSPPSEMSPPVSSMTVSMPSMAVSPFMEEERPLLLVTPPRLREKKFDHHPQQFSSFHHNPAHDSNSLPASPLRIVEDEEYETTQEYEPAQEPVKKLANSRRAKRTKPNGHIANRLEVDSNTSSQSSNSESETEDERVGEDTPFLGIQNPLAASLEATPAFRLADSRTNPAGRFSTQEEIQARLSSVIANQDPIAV
Torsin-1A-interacting protein 2 (Homo sapiens), sequence (Q8NFQ8 whole entry, looked up): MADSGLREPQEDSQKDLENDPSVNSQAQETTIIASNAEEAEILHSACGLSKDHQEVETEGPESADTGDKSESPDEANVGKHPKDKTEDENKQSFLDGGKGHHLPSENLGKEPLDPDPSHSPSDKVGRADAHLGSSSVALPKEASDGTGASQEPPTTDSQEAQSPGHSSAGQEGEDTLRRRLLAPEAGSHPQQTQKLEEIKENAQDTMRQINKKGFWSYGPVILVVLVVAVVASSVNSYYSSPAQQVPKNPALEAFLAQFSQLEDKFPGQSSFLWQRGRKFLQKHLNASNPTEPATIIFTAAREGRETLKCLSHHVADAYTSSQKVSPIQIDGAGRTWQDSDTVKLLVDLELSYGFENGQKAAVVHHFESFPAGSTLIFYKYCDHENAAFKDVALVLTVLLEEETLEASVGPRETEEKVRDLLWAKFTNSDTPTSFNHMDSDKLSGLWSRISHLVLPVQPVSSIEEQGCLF
Neurogenic locus notch homolog protein 2 (Homo sapiens), sequence (Q04721 whole entry, looked up, canonical isoform): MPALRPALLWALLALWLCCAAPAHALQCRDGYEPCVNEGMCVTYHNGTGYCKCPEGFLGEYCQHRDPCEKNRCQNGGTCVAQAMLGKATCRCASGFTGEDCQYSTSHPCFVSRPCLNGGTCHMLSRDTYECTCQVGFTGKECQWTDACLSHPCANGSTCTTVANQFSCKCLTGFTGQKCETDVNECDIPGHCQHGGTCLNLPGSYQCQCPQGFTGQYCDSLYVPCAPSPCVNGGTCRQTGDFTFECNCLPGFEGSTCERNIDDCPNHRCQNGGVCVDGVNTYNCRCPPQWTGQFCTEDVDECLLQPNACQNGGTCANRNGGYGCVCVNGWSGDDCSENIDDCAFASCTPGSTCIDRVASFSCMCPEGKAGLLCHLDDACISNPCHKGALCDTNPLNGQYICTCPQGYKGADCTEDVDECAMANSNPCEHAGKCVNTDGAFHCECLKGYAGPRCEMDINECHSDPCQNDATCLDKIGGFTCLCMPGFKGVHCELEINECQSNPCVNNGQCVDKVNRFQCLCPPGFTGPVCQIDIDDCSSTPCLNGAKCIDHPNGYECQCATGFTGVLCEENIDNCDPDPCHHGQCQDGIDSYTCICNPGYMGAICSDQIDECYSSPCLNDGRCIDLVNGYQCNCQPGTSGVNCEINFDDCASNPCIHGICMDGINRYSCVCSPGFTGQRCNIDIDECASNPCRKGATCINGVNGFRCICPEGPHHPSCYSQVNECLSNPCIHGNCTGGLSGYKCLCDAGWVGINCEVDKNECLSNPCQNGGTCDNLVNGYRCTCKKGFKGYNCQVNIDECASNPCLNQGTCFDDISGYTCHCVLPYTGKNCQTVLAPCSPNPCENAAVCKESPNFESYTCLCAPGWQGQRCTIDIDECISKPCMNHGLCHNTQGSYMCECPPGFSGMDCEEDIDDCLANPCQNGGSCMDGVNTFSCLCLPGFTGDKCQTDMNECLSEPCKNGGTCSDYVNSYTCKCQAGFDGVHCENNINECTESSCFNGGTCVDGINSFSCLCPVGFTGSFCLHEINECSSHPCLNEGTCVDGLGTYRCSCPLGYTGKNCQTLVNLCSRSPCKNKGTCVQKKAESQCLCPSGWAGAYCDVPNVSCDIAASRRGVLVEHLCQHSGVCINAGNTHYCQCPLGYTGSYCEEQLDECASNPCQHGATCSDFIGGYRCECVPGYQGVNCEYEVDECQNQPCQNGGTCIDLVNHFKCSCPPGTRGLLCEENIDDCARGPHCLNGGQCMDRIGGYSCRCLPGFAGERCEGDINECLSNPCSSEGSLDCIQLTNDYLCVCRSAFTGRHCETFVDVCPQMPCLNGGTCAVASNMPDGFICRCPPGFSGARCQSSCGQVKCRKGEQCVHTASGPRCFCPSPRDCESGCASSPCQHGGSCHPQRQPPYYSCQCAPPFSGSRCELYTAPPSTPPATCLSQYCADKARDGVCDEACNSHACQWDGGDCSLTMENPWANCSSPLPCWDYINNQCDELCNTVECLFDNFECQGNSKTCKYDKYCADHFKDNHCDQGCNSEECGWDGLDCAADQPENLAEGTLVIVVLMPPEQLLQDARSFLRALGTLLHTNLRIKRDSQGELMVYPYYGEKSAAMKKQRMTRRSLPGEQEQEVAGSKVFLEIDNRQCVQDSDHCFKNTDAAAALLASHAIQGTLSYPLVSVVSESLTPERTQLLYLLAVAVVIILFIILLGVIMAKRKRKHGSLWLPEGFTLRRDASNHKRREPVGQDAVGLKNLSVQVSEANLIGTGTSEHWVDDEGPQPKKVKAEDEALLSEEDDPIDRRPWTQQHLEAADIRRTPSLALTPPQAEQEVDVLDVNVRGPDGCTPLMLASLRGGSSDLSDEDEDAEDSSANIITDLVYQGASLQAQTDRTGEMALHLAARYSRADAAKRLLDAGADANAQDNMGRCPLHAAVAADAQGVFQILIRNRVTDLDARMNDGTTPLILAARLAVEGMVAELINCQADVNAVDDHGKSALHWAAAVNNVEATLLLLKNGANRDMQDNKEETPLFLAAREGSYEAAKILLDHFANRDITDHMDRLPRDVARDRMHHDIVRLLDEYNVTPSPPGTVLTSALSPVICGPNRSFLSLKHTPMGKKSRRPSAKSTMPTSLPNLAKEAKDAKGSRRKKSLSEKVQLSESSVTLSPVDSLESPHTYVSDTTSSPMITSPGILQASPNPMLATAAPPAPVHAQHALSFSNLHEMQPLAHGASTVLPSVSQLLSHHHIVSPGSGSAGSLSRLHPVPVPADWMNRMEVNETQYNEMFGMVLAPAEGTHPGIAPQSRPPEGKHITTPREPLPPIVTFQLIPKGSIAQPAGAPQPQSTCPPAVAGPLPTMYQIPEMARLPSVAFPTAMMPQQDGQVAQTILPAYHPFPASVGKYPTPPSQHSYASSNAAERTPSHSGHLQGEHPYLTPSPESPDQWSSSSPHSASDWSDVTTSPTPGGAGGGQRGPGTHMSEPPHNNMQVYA

SMILES | composite z-score [1] | composite z-score [2] | composite z-score [3] | composite z-score [4] | composite z-score [5] | composite z-score [6] | composite z-score [7] | z-score [8] | composite z-score [9] | composite z-score [10] | composite z-score [11] | z-score [12] | z-score [13] | z-score [14] | composite z-score [15] | z-score [16] | composite z-score [17] | composite z-score [18] | composite z-score [19] | composite z-score [20]
C=CCN1C(=O)[C@@]2(O[C@@H](CCn3cc(CCO)nn3)[C@H]([Si](C)(C)c3ccc(OC)cc3)[C@H]2C)c2cc(N3C(=O)c4cccc5cccc3c45)ccc21 | -0.323 | 0.749 | -0.0839 | 0.569 | 0.705 | 1.11 | 0.813 | -2.79 (inactive) | 0.42 | 0.142 | 0.949 | -0.309 (inactive) | 0.593 (inactive) | 13.5 (active) | 0.875 | 2.4 (inactive) | -0.0592 | 0.412 | 1.07 | -0.0332
CCCCCN1CC=CC23O[C@@H]4/C=C\CCC(C)OC(=O)C4[C@H]2C(=O)N(CCO)[C@@H]3C1=O (stereo not given in full) | 0.767 | 2.14 | -0.216 | -0.807 | -0.762 | 0.77 | 1.13 | 0.569 (inactive) | -0.639 | -0.16 | -0.754 | -0.139 (inactive) | -1.24 (inactive) | -0.0531 (inactive) | 1.45 | 2.35 (inactive) | -0.139 | -1.36 | -0.728 | -0.317
[N-]=[N+]=NCc1ccccc1C[C@@]1(C(=O)NCc2ccccc2)N=C(c2ccc(OCCCO)cc2)O[C@@H]1c1ccccc1 | 1.16 | 0.997 | 0.0336 | 0.422 | 0.853 | 0.457 | 0.856 | -3.28 (inactive) | 0.551 | -0.191 | 0.475 | 1.06 (inactive) | 0.393 (inactive) | 32.7 (active) | 1.82 | 2.1 (inactive) | 0.247 | -0.41 | -0.0209 | 0.0139
CC(=O)NCCCC[C@@H]1NC(=O)[C@@H]2C[C@H](C(=O)O)[C@H](c3cccc(OCCO)c3)N2C1=O | -0.16 | 0.619 | -0.112 | 0.321 | 0.124 | 0.0677 | 1.31 | 0.356 (inactive) | 0.199 | -0.153 | 1.55 | 1.18 (inactive) | -0.201 (inactive) | 1.46 (inactive) | 0.654 | 0.809 (inactive) | -0.0846 | 1.6 | 0.58 | 0.0437
C=CCC1(CC=C)C[C@H]2CO[C@H](c3ccc(OC)cc3)N2C1=O | 0.79 | 0.533 | -0.107 | 0.201 | -0.412 | 0.0973 | 0.523 | -0.465 (inactive) | 0.132 | -0.0994 | -0.109 | -0.137 (inactive) | -2.77 (inactive) | -0.484 (inactive) | 0.288 | 2 (inactive) | 0.109 | 0.377 | -0.638 | -0.0204
O=C1c2ccccc2[C@@]2(Cc3ccccc3N(CC(F)(F)F)C2=O)[C@H](c2ccc(CO)cc2)N1Cc1ccccc1C(F)(F)F | 0.886 | -0.752 | -0.131 | -0.597 | -1.34 | -0.61 | -1.2 | -0.435 (inactive) | -0.596 | -0.191 | 0.52 | -0.84 (inactive) | -1.25 (inactive) | -1.12 (inactive) | 0.394 | 0.886 (inactive) | -0.0412 | -1.51 | -1.18 | -0.26
COc1ccc(/C=C/C(=O)c2cccc(OCC(=O)OC(C)(C)C)c2)cc1 | 0.158 | 0.0968 | -0.17 | -0.672 | -0.466 | 0.421 | 0.284 | 4.17 (inactive) | -0.126 | -0.226 | 0.898 | 0.0268 (inactive) | -2.14 (inactive) | 10.9 (active) | 1.21 | 0.328 (inactive) | -0.102 | -0.584 | -0.974 | -0.304
CC(C)C(CO)N1C(=O)[C@@H]2C3C(=O)OCCC/C=C\[C@H]3OC23C=CCN(C(C)C)C(=O)[C@@H]13 (stereo not given in full) | 0.303 | 0.716 | -0.116 | -0.836 | -1.43 | 2.17 | 0.784 | 0.366 (inactive) | -0.381 | -0.0994 | 0.613 | -1.1 (inactive) | -1.55 (inactive) | -1.1 (inactive) | 2.65 | 2.41 (inactive) | 0.727 | -0.868 | -0.134 | -0.188
O=C1O[C@H](c2ccccc2)[C@H](c2ccccc2)N2[C@H]1[C@@H](C(=O)NC[C@H](O)c1ccccc1)[C@]1(C(=O)Nc3ccc(C#CC4(O)CCCCCC4)cc31)[C@H]2c1ccc(O)cc1 | 0.0879 | 0.705 | -0.0529 | 0.676 | 1.47 | 1.62 | 1.34 | -0.0847 (inactive) | 0.837 | 0.131 | 1.58 | -0.307 (inactive) | -1.14 (inactive) | 0.393 (inactive) | 1.41 | 1.69 (inactive) | 0.113 | 0.927 | 1.1 | 0.0425
